# CYP2C9 inh: inhibitors of human CYP2C9 | 20% of 96,000 active | AID 777 | CYP2C9 Supersomes, luciferin-H conversion, luminescence | inhibition, % at 5 µM | P11712;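 active = blocking of liver enzyme CYP2C9 beyond about 50% at 5 µM, limit read from the data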
# CYP2C19 inh: blocks human cytochrome P450 2C19. P33261. CYP2C19 Supersomes, luciferin-H EGE luminescence, 30 min. inhibition, % at 5 µM. 21% of 96,000 active. AID 778;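 active = CYP2C19 inhibition above a set limit at 5 µM in the primary screen, cut at about 50% in these data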;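 also: plate controls were negative control wells for no effect and 2.5 mM tranylcypromine positive control for full effect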
# CYP2C19 activ: increases human CYP2C19 enzyme activity; P33261; recombinant CYP2C19, luciferin-H EGE luminescence; stronger effect = higher value; 0 = fully inhibited enzyme, 1 = untreated enzyme; activation factor at 5 µM; 96,000 tested, under 10 active; AID 1025;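 active = activation factor of at least 2 at 5 µM in the primary screen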;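 also: 0 = wells with 2.5 mM tranylcypromine and 1 = vehicle-only wells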
# EphB4 antag: blocks human EphB4 binding to ephrin-B2; P54760; 0.15% of 97,000 active; EphB4 LBD / TNYL-RAW-Alexa532 peptide, fluorescence polarization; inhibition, % at 7 µM;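 active = inhibition above the screen-wide mean inhibition plus 3 SD, cut at about 15% in these data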;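 also: 0% = DMSO wells and 100% = excess unlabeled TNYL-RAW peptide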
# CYP2C9 activ: CYP2C9 (human) activation; 1.4% of 96,000 active; P11712; activation factor at 5 µM; recombinant CYP2C9, luciferin-H conversion, luminescence; stronger effect = higher value; factor 1 = untreated enzyme, 0 = blocked; AID 1024;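 active = activation factor of 2 or more for CYP2C9 at a 5 µM dose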;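 also: 0 = sulfaphenazole-blocked wells and 1 = vehicle-only wells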
# An asterisk follows results filed as active; nt = not tested or not shown. Most compounds without a hit are left out; they make up all but 27% or so of the library.
SMILES,CYP2C9 inh,CYP2C19 inh,CYP2C19 activ,EphB4 antag,CYP2C9 activ
COc1ccc(C)cc1S(=O)(=O)NC1CCCCC1C (stereo not given),89*,85*,0.1,0,0.1
Cn1c(SCC(=O)N2CCN(S(=O)(=O)c3ccccc3)CC2)nc2ccccc21,-48,30,0.7,-1,1.5
c1csc(CCNc2ncnc3sc4c(c23)CCC4)c1,46,94*,0.1,nt,0.5
Cc1ccc(C)c(S(=O)(=O)N2CCN(CC(=O)Nc3cc(C)on3)CC2)c1,-127,12,0.9,6,2.3*
Cc1cccc(C)c1NC(=O)C1NC(=O)CC1c1ccccc1 (stereo not given),-7,6,0.9,2,1.1
COc1ccc(S(=O)(=O)N2CCN(Cc3ccccc3)CC2)cc1,-11,89*,0.1,6,1.1
O=C(CSc1nnnn1-c1ccc2c(c1)OCCO2)OC1CCCCC1,45,66*,0.3,0,0.5
CC(=O)CSc1nc2ccccc2s1,-13,11,0.9,4,1.1
CCC(=O)c1cn(CC(=O)NCC2CCCO2)c2ccccc12 (stereo not given),4,30,0.7,nt,1
O=C(Nc1cccc(Cl)c1)c1ccc(-n2cncn2)c([N+](=O)[O-])c1,100*,100*,0,4,0
CCOC(=O)CSc1n[nH]c(NC(=O)c2ccc(F)cc2)n1,21,53*,0.5,1,0.8
OCCN(Cc1ccccc1)Cc1cccc(C(F)(F)F)c1,20,73*,0.3,-3,0.8
N#C/C(=C\c1ccc(-c2ccccc2)o1)C(=O)Nn1cnnc1,99*,92*,0.1,1,0
CCCCC(=O)OCC(=O)c1[nH]c(C)c(C(=O)OCC)c1C,83*,-13,1.1,-7,0.2
COc1ccc(OC)c(NC(=O)CSc2nc3ccccc3c(=O)n2CCNC(C)=O)c1,nt,nt,nt,3,nt
CCNC(=S)N/N=C/c1cc(Br)cc(Br)c1OC,17,2,1,2,0.8
Cc1cc2ccccc2n1CCNC(=O)C1CCCC1,52*,94*,0.1,2,0.5
COc1ccc(OC)c(C2C(C#N)=C(N)Oc3c2c(C)nn3-c2ccc(C)cc2)c1 (stereo not given),48,13,0.9,-7,0.5
CCCCNC(=O)c1ccc2c(=O)n(CCCOCC)c(=S)[nH]c2c1,2,-5,1.1,4,1
COCCCNC(=O)CN(C1CCCCC1)S(=O)(=O)c1ccc(C)cc1,21,16,0.8,-1,0.8
CCN(CC)S(=O)(=O)c1cccc(NC(=O)C2SC(=Nc3ccc(C)cc3C)C(C(=O)NCC3CCCO3)=C2N)c1 (stereo not given),93*,62*,0.4,1,0.1
CCCC(=O)NCc1cc(-c2nn(C)c(=O)c3ccccc23)ccc1C,40,25,0.7,7,0.6
CCN(CC)CCOC(=O)c1c(C)oc2ccc(OC)cc12,-11,-12,1.1,9,1.1
O=S(=O)(NC1CCCCC1)c1ccc(Cl)s1,85*,90*,0.1,6,0.2
COc1ccc2cc(CN(CCCN3CCOCC3)Cc3nnnn3C3CCCC3)c(=O)[nH]c2c1,5,32,0.7,-6,1
SMILES,CYP2C9 inh,CYP2C19 inh,CYP2C19 activ,EphB4 antag,CYP2C9 activ
COc1ccc(N2CCN(S(=O)(=O)Cc3ccccc3)CC2)cc1,-17,-30,1.3,-3,1.2
O=C(Nc1ccc(Cl)cc1)c1ccc(-n2cncn2)c([N+](=O)[O-])c1,98*,100*,0,-2,0
Cc1onc(-c2c(F)cccc2Cl)c1C(=O)N1CCCc2ccccc21,26,66*,0.3,12,0.7
CCOC(=O)c1[nH]c2ccc(OC)cc2c1NC(=O)OC,-7,0,1,11,1.1
CC1CCN(C(=S)NC2CCCCC2)CC1,8,70*,0.3,1,0.9
Cn1c(=O)c2c(nc(Br)n2Cc2c(F)cccc2Cl)n(C)c1=O,3,20,0.8,nt,1
CCOC(=O)NC1(C(F)(F)F)C(=O)N(Cc2ccccc2)C2=C1C(=O)CC(C)(C)C2 (stereo not given),4,71*,0.3,6,1
O=C(OCCN1CCCCC1)c1ccc(Cl)cc1,14,45,0.5,1,0.9
COc1ccccc1N(CC(=O)Nc1ccccc1C)S(C)(=O)=O,nt,nt,nt,4,nt
CCCOc1ccc(N2CC(C(=O)Nc3ccc4c(c3)OCO4)CC2=O)cc1 (stereo not given),nt,nt,nt,-3,nt
CCOc1ccc(N(CC(=O)Nc2ccccc2)S(C)(=O)=O)cc1,70*,88*,0.1,nt,0.3
CCn1cc(C(=O)OCc2ccccc2)c(=O)c2ccc(C)nc21,-5,10,0.9,0,1.1
CCCCOC(=O)Cn1c2ccc(OC)cc2c2nc3ccccc3nc21,20,-8,1.1,0,0.8
CCOc1c2ccc(C(=O)NC3CCCc4ccccc43)cc2nn1C (stereo not given),-22,-1,1,1,1.2
COc1ccccc1-c1cc(C(=O)NCc2ccccc2)no1,-177,38,0.6,3,2.8*
CC(C)NCCCOc1ccc(Cl)cc1Br,12,23,0.8,-9,0.9
COc1ccc(C2(NC(C)=O)CCN(C(=O)CCC(=O)O)CC2)cc1,6,-1,1,0,0.9
O=C(/C(=C/O)N=Nc1ccc(Cl)cc1)c1ccncc1,46,66*,0.3,1,0.5
CC(=O)c1ccc(NC(=O)C2(c3ccccc3)CCOCC2)cc1,50*,34,0.7,4,0.5
CCCCCCCC(=O)NN1CCOCC1,3,7,0.9,3,1
COc1cccc(-c2noc(C3CCCN(S(=O)(=O)c4cccc(Cl)c4C)C3)n2)c1 (stereo not given),51*,40,0.6,0,0.5
CCOC(=O)c1c(C)[nH]c(C(=O)CSc2ccccc2)c1C,96*,84*,0.2,nt,0
COc1cc2c(cc1OC)-c1nnc(C)n1C(C)(C)C2,-26,-26,1.3,nt,1.3
CCCC[n+]1ccn(-c2nc3ccccc3nc2[N-]S(=O)(=O)c2ccccc2)c1,1,-2,1,4,1
Cc1cc(NC(=O)CCC(=O)N(c2ccccc2)C(C(=O)NC2CCCCC2)c2cccs2)no1 (stereo not given),nt,nt,nt,4,nt
SMILES,CYP2C9 inh,CYP2C19 inh,CYP2C19 activ,EphB4 antag,CYP2C9 activ
COc1cc(/C=N/NC(=O)C(=O)N2CCCC2)ccc1O,-36,-13,1.1,-3,1.4
COCCOC(=O)c1c(C)nc(SCC(=O)Nc2ccc(C)cc2)c(C#N)c1-c1ccco1,92*,64*,0.4,nt,0.1
Cc1c(CCO)c(=O)n(-c2ccccc2)n1S(=O)(=O)c1c(Cl)cc(Cl)cc1Cl,36,57*,0.4,6,0.6
CS(=O)(=O)N(CC(=O)N1CCCCC1)c1ccc(Cl)c(C(F)(F)F)c1,-1,16,0.8,-6,1
O=C(Nc1ccc(F)cc1F)N1CCN(c2ncccn2)CC1,14,70*,0.3,nt,0.9
Cc1c(NC(=O)NCc2ccccc2)c(=O)n(-c2ccccc2)n1C,-9,-8,1.1,nt,1.1

# Screening results: PubChem, several laboratories
